Among the test systems are ZAK; ZAP70; p38-delta.
Details in all cases: concentration: 1 μM, replicates: in singlicate; n = 1
For another assay, the system named is T1, YANK3.
T1 construct: gene STK32C

The next assay concerns T2, YES.
T2 construct: gene YES1

The next assay concerns T3, YSK1.
T3 construct: gene STK25

In the next assay the test system is T4, YSK4.
T4 construct: gene MAP3K19

A further assay concerns T5, p38-alpha.
T5 construct: gene MAPK14

The next assay deals with T6, p38-beta.
T6 construct: gene MAPK11

The test system of a further assay is T7, p38-gamma.
T7 construct: gene MAPK12
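Also: KINOMEscan kinase panel screen.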

In the case of `NS(=O)(=O)CCc1cccc(Nc2nccc(-c3c(-c4cccc(NC(=O)c5c(F)cccc5F)c4)nn4ccccc34)n2)c1` [GSK336735], the “%Inh” value with YANK3 is 37%; in the assay with YES it was 99.8%; with YSK1, 24%; in the assay with YSK4 it was 20%; in the assay with ZAK, 98.4%; with ZAP70, 0%. Besides, the “%Inh” value in the assay on p38-alpha is on record as 97.8%; in the assay on p38-beta, 98.7%; in the assay with p38-delta it was 54%; with p38-gamma it was 0%.

Consider `C[C@@H](Oc1cc(-n2cnc3ccc(NC(=O)NC(C)(C)C)cc32)sc1C(N)=O)c1ccccc1Cl` [GSK346294], for which the “%Inh” value with YANK3 is given as 12%; in the assay on YES, 3%; in the assay with YSK1 it was 0%; in the assay with YSK4, 3%; in the assay with ZAK it was 0%; in the assay with ZAP70, 6%. The “%Inh” value with p38-alpha is on record as 32%; in the assay on p38-beta it was 0%; in the assay on p38-delta, 30%; with p38-gamma, 2%.

With `O=C(Nc1cccc(-c2nn3ncccc3c2-c2ccnc(Nc3cccc(C(F)(F)F)c3)n2)c1)c1c(F)cccc1F` [GSK299495], the “%Inh” value with YANK3 was 10%; in the assay with YES, 98.7%; in the assay with YSK1, 0%; with YSK4 it was 33%; in the assay with ZAK, 87%; with ZAP70 it was 51%. Also, the “%Inh” value in the assay on p38-alpha amounted to 43%; in the assay on p38-beta it was 24%; in the assay with p38-delta, 53%; in the assay on p38-gamma, 13%.

Turning to `COc1ccc(CNC(=O)NC2CCN(c3ccnc(Nc4ccc(OC)cc4)n3)C2)cc1` (centres unmarked) [GSK1379727], the “%Inh” value turned out to be 8% in the assay with YANK3; 3% in the assay with YES; 0% in the assay on YSK1; 36% in the assay on YSK4; 0% in the assay with ZAK; 0% in the assay with ZAP70. For the same molecule, the “%Inh” value in the assay with p38-alpha was found to be 11%; in the assay with p38-beta, 0%; in the assay on p38-delta it was 8%; with p38-gamma, 45%.

Consider `Fc1ccc(-c2ncn(CCCN3CCOCC3)c2-c2cccnc2)cc1` [SB-211743], for which the “%Inh” value in the assay with YANK3 came out at 0%; in the assay with YES, 0%; in the assay on YSK1 it was 0%; in the assay with YSK4, 22%; in the assay on ZAK, 0%; in the assay on ZAP70, 0%. Also, the “%Inh” value was determined as 0% in the assay with p38-alpha, 0% in the assay on p38-beta, 0% with p38-delta and 48% in the assay with p38-gamma.

Consider `COc1ccc(Nc2nccc(N3CCC(NC(=O)Nc4cc(C)ccc4C)C3)n2)cc1` (centres unmarked) [GSK1379741], for which the “%Inh” value in the assay with YANK3 is given as 8%; with YES it was 13%; with YSK1, 0%; in the assay with YSK4, 19%; in the assay on ZAK, 5%; in the assay on ZAP70, 0%. The “%Inh” value in the assay on p38-alpha was 0%; in the assay on p38-beta, 0%; in the assay with p38-delta, 47%; in the assay on p38-gamma, 0%.

In the case of `CCn1cnc2c(N)ncnc21` [GW345098], the “%Inh” value amounted to 0% in the assay with YANK3; 21% in the assay with YES; 0% in the assay on YSK1; 5% in the assay on YSK4; 12% in the assay with ZAK; 3% in the assay on ZAP70. Moreover, the “%Inh” value in the assay with p38-alpha is recorded as 5%; with p38-beta it was 4%; in the assay on p38-delta, 0%; in the assay with p38-gamma it was 49%.

In the case of `Cc1c(Cn2c(C)nn3c(=O)cc(N4CCOC(C)C4)nc23)cccc1C(F)(F)F` (centres unmarked) [GSK2344444], the “%Inh” value in the assay on YANK3 is 13%; in the assay on YES it was 3%; with YSK1 it was 0%; in the assay with YSK4 it was 9%; with ZAK, 0%; in the assay on ZAP70, 0%. The “%Inh” value in the assay on p38-alpha worked out at 0%; in the assay with p38-beta it was 0%; in the assay with p38-delta, 17%; with p38-gamma, 0%.

For the molecule `c1ccc(-c2n[nH]cc2-c2ccnc3ccccc23)nc1` [GW271431], the “%Inh” value was 18% with YANK3; 21% in the assay with YES; 1% in the assay on YSK1; 28% with YSK4; 28% in the assay with ZAK; 0% in the assay on ZAP70. The “%Inh” value was 29% with p38-alpha, 0% in the assay with p38-beta, 52% in the assay on p38-delta and 0% in the assay with p38-gamma.

For `COc1ccc(Nc2nccc(N3CCC(NC(=O)Nc4cccc(C(C)=O)c4)C3)n2)cc1` (centres unmarked) [GSK1379731], the “%Inh” value in the assay with YANK3 stood at 0%; in the assay on YES, 0%; with YSK1 it was 0%; with YSK4 it was 7%; in the assay with ZAK, 0%; in the assay with ZAP70 it was 0%. Also, the “%Inh” value in the assay with p38-alpha is listed as 0%; with p38-beta it was 0%; in the assay with p38-delta, 42%; with p38-gamma, 0%.

Take `Cn1ccc2ncnc(Oc3ccc(NC(=O)Nc4ccncc4)c(Cl)c3)c21`: the “%Inh” value in the assay with YANK3 stood at 9%; in the assay on YES it was 0%; in the assay on YSK1 it was 3%; with YSK4, 0%; with ZAK, 0%; with ZAP70, 7%. The “%Inh” value with p38-alpha came to 0%; with p38-beta, 18%; in the assay on p38-delta, 4%; in the assay on p38-gamma, 8%.

For the molecule `COC(=O)Nc1nc2cc(Oc3ccc(NC(=O)Nc4cc(F)ccc4F)cc3)ccc2[nH]1.Cl` [GW701424], the “%Inh” value in the assay with YANK3 amounted to 0%; in the assay on YES, 11%; with YSK1, 13%; in the assay on YSK4 it was 53%; with ZAK, 98.8%; with ZAP70 it was 71%. Moreover, the “%Inh” value stood at 37% in the assay on p38-alpha, 0% in the assay on p38-beta, 29% in the assay on p38-delta and 13% in the assay with p38-gamma.

Turning to `CCCCCc1nc2c(N)ncnc2n1CCCCC` [SKF-97255], the “%Inh” value in the assay with YANK3 was 0%; in the assay on YES it was 0%; in the assay on YSK1, 12%; in the assay with YSK4, 14%; in the assay on ZAK, 13%; with ZAP70, 13%. Moreover, the “%Inh” value was 0% in the assay with p38-alpha, 19% in the assay with p38-beta, 0% with p38-delta and 50% in the assay on p38-gamma.

On to `N#Cc1ccc(-c2cc(-c3c[nH]nc3-c3ccccn3)ccn2)cc1` [GW693028], for which the “%Inh” value is on record as 6% with YANK3; 13% with YES; 0% with YSK1; 33% in the assay on YSK4; 15% with ZAK; 0% in the assay with ZAP70. In addition, the “%Inh” value in the assay with p38-alpha is on record as 30%; with p38-beta, 0%; in the assay with p38-delta it was 22%; in the assay on p38-gamma, 0%.

Turning to `NS(=O)(=O)c1cccc(-c2ccc3ncc(N4CCOCC4)nc3c2)c1` [GSK1535721], the “%Inh” value worked out at 1% in the assay with YANK3; 7% in the assay on YES; 15% in the assay with YSK1; 89% in the assay on YSK4; 3% in the assay with ZAK; 0% in the assay on ZAP70. The “%Inh” value in the assay on p38-alpha stood at 9%; in the assay with p38-beta, 0%; with p38-delta, 21%; in the assay on p38-gamma, 0%.

As for `Cc1cccc(-c2nc(-c3ccc(S(C)(=O)=O)cc3)sc2-c2ccncc2)c1`, the “%Inh” value with YANK3 stood at 23%; with YES it was 0%; in the assay with YSK1 it was 18%; in the assay with YSK4, 9%; with ZAK it was 30%; in the assay with ZAP70 it was 0%. Further, the “%Inh” value in the assay with p38-alpha worked out at 92.4%; in the assay on p38-beta it was 0%; with p38-delta it was 19%; with p38-gamma, 12%.

Consider `Cl.Nc1ncnc2occ(-c3ccc(NC(=O)Nc4cc(C(F)(F)F)ccc4F)cc3)c12` [SB-707548], for which the “%Inh” value with YANK3 is on record as 7%; in the assay on YES it was 60%; with YSK1, 50%; in the assay with YSK4, 99.9%; in the assay with ZAK, 42%; in the assay with ZAP70 it was 19%. Also, the “%Inh” value stood at 86% in the assay with p38-alpha, 63% in the assay on p38-beta, 93.4% in the assay on p38-delta and 96.8% with p38-gamma.

Values taken from PMC5540273 (PLoS ONE, 2017).
